# According to ChEMBL document CHEMBL2218924, “A broad activity screen in support of a chemogenomic map for kinase signalling research and drug discovery” (Biochem J, 2013):
# Legend:
# [1] = biological target: T1, Ephrin type-B receptor 1 (Homo sapiens) (UniProt P54762); conditions: at 10 µM
# T1 sequence (whole entry): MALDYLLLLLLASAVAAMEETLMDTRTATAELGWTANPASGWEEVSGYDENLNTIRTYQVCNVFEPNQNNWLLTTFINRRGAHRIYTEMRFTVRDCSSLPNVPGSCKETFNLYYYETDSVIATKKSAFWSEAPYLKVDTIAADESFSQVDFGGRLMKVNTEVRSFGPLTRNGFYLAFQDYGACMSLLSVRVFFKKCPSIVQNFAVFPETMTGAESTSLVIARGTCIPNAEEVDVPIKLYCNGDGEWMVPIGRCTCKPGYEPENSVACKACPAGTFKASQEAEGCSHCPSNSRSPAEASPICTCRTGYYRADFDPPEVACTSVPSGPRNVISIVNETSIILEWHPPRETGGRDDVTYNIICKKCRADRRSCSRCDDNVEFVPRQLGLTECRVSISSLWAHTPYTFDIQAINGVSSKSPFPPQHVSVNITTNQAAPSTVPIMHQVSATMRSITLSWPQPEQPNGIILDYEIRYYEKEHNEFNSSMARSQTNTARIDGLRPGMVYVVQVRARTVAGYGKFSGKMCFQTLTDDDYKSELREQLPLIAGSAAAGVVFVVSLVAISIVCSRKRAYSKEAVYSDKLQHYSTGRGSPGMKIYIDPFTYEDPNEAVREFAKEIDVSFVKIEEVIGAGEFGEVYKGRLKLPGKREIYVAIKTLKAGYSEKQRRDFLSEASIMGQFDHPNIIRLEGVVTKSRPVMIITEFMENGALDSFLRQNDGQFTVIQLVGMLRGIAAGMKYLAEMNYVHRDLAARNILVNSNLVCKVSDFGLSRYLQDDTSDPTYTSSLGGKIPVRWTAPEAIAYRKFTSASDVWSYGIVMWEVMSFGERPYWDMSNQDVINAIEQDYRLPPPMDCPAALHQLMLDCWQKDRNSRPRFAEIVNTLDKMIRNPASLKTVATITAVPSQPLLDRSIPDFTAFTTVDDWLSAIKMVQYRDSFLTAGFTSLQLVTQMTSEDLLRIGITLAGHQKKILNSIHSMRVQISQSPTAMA
# [2] = biological target: T2, Ephrin type-B receptor 2 (Homo sapiens) (UniProt P29323); conditions: at 1 µM
# T2 sequence (whole entry): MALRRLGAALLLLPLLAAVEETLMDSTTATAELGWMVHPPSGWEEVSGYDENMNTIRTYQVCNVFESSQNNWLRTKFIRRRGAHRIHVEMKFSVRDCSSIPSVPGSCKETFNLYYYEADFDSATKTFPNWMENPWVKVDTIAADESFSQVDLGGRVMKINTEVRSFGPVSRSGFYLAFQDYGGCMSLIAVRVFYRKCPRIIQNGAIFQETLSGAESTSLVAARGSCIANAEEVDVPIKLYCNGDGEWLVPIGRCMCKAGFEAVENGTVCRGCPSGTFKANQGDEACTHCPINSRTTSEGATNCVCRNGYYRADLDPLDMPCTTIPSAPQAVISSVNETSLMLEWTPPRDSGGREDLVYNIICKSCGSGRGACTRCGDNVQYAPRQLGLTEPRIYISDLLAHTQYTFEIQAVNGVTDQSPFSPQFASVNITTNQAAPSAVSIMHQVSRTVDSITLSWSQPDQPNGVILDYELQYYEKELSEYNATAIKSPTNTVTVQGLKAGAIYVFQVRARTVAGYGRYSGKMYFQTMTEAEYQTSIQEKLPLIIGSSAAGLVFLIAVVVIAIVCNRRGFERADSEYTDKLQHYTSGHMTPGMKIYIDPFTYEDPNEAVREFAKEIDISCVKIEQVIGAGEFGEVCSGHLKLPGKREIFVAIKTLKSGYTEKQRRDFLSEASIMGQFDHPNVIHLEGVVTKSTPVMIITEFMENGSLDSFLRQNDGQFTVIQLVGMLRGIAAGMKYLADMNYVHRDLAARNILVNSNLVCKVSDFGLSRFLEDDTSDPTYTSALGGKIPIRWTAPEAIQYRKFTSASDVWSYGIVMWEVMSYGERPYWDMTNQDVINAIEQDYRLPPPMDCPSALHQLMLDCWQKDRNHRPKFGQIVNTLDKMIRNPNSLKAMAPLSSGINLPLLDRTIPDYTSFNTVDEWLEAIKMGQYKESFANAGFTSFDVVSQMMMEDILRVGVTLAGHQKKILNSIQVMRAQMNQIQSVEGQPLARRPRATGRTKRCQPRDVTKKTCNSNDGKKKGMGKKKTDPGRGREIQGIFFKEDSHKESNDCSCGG
# [3] = biological target: T2, Ephrin type-B receptor 2 (Homo sapiens); conditions: at 10 µM
# [4] = biological target: T3, Ephrin type-B receptor 3 (Homo sapiens) (UniProt P54753); conditions: at 1 µM
# T3 sequence (whole entry): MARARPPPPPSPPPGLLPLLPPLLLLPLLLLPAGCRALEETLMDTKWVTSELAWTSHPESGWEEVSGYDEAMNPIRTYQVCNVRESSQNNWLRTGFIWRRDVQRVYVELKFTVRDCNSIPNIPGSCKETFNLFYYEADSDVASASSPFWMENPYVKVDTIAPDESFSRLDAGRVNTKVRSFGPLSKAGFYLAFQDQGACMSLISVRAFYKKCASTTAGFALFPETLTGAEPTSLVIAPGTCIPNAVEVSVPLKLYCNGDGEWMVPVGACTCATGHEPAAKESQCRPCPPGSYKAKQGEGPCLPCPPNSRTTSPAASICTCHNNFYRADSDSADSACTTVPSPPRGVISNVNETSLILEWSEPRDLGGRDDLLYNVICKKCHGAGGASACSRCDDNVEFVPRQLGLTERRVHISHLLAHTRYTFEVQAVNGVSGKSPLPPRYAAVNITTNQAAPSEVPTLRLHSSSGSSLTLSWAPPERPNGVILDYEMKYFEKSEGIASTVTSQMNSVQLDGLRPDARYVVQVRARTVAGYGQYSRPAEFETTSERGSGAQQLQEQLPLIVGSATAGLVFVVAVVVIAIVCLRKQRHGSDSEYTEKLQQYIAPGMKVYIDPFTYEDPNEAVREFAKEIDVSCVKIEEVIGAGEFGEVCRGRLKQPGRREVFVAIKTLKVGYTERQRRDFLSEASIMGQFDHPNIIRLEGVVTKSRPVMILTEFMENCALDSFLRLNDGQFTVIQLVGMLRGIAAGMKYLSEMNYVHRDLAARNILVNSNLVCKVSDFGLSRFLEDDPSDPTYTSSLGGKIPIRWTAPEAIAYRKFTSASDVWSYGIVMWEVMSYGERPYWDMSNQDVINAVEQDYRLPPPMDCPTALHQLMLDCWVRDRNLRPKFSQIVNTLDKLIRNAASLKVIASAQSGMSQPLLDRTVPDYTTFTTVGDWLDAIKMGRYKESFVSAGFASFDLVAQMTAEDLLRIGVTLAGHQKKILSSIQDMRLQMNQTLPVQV
# [5] = biological target: T3, Ephrin type-B receptor 3 (Homo sapiens); conditions: at 10 µM
# [6] = biological target: T4, Ephrin type-B receptor 4 (Homo sapiens) (UniProt P54760); conditions: at 1 µM
# T4 sequence (whole entry): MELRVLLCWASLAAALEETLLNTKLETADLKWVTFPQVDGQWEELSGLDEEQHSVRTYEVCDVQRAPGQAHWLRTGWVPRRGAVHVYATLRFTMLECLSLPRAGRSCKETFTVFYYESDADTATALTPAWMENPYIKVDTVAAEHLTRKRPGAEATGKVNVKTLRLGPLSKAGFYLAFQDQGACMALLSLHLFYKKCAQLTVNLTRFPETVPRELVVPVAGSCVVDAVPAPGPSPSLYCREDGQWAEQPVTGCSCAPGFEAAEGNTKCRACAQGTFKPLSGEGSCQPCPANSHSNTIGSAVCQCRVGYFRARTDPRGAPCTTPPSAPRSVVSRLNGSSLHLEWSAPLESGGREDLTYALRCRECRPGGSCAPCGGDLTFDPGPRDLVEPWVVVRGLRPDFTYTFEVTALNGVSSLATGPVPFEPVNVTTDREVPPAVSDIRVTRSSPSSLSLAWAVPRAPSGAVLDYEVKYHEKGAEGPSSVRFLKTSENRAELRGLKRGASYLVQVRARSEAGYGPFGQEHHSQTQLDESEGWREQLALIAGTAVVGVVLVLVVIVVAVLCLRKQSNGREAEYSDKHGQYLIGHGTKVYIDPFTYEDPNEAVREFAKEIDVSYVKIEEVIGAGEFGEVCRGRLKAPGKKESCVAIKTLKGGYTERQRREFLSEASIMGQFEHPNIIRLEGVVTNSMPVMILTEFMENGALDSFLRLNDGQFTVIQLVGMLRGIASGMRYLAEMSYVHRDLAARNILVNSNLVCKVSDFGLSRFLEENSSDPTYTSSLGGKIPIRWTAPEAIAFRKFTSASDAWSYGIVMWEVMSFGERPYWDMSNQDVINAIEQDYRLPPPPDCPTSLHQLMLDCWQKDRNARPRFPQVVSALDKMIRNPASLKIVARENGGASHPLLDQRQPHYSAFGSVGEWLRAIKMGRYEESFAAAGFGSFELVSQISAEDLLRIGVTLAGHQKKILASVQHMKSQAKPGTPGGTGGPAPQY
# [7] = biological target: T4, Ephrin type-B receptor 4 (Homo sapiens); conditions: at 10 µM
# [8] = biological target: Receptor tyrosine-protein kinase erbB-4 (Homo sapiens) (UniProt Q15303); conditions: at 1 µM
# [9] = biological target: Receptor tyrosine-protein kinase erbB-4 (Homo sapiens) (UniProt Q15303); conditions: at 10 µM
# [10] = biological target: Focal adhesion kinase 1 (Homo sapiens) (UniProt Q05397); conditions: at 1 µM
# Chain of Focal adhesion kinase 1 (Homo sapiens) (Q05397 2-1052 limits assumed): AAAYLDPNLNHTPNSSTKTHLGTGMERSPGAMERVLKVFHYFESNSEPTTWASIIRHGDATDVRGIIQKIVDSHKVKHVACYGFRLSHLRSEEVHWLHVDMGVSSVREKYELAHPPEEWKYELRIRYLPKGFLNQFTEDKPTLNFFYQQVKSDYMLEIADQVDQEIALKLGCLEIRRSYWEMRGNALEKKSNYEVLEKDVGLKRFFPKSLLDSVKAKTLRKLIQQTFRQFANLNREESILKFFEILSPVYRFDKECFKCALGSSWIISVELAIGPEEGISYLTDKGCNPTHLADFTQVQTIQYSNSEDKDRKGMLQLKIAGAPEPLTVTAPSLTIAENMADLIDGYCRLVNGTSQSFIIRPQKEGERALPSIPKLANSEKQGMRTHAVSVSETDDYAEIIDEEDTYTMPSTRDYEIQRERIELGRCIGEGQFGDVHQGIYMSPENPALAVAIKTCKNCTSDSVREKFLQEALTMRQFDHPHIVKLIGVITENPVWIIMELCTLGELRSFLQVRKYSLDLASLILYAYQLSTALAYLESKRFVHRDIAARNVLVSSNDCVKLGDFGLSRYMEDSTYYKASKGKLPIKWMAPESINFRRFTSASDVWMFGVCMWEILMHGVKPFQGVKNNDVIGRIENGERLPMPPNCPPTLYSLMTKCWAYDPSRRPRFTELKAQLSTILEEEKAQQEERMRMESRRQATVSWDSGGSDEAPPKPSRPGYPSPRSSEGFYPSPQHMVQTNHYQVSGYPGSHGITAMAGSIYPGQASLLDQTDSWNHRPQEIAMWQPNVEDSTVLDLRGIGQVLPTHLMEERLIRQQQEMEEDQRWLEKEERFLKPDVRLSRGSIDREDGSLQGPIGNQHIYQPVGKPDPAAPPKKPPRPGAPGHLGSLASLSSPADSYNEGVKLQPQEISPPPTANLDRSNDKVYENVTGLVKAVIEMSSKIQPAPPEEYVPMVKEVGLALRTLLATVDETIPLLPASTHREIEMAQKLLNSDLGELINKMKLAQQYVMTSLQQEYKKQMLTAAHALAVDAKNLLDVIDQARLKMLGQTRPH
# Chain of Receptor tyrosine-protein kinase erbB-4 (Homo sapiens) (Q15303 whole entry): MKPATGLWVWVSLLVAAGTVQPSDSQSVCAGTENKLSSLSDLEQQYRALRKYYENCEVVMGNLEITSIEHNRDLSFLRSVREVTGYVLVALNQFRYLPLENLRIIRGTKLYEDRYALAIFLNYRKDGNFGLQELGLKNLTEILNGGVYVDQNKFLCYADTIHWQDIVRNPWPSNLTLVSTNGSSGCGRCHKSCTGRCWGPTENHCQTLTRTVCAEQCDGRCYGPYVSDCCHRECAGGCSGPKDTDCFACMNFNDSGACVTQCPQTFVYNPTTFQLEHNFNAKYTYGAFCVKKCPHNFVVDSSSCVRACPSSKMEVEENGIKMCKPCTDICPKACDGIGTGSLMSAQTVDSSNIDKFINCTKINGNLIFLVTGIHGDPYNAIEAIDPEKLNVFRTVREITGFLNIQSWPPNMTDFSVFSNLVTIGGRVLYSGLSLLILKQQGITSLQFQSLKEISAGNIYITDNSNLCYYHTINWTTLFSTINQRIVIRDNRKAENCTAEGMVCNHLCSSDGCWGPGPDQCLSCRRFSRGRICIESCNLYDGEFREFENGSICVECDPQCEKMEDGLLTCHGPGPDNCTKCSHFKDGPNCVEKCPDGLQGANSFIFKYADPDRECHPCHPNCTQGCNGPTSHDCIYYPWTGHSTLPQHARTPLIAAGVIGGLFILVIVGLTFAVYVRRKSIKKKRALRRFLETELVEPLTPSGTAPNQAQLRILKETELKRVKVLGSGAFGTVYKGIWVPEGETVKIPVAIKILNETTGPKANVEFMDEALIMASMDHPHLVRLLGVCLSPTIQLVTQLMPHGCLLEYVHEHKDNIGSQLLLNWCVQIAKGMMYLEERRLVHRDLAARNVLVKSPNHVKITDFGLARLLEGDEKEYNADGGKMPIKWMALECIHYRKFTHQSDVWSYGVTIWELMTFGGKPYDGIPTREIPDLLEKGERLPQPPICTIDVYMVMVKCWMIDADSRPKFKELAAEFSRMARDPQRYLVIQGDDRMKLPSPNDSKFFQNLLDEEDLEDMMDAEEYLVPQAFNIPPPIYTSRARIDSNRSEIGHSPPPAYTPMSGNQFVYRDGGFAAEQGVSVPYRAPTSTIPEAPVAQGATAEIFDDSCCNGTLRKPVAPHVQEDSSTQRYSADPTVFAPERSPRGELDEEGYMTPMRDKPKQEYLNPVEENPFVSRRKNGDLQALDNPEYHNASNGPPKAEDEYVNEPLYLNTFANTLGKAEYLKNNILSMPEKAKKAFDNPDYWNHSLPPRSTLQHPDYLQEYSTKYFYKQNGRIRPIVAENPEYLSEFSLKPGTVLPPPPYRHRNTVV
structure (smiles),measurement,setting,value
COc1cc2ncnc(Nc3ccc(Oc4ccccc4)cc3)c2cc1OC,residual activity,[1],107%
same,residual activity,[2],115%
same,residual activity,[3],109%
same,residual activity,[4],120% (inactive)
same,residual activity,[5],93%
same,residual activity,[6],106%
same,residual activity,[7],138%
same,residual activity,[8],-3%
same,residual activity,[9],-5%
same,residual activity,[10],72%
